Pf apPOL inh: Pf-apPOL DNA polymerase inhibition; Recombinant Pf-apPOL, molecular beacon fluorescence, 1.5 h; inhibition, % at 10 µM; actives 0.25% (n = 210,000)
mHTT CaM bind: disrupts binding of mutant huntingtin to calmodulin; AID 1671202; AlphaScreen His-mHTT/GST-CaM binding, luminescence; actives 3.6% (n = 190,000); P42858; inhibition, % at 15 µM
Target sequence (P42858 whole entry, looked up, change not shown): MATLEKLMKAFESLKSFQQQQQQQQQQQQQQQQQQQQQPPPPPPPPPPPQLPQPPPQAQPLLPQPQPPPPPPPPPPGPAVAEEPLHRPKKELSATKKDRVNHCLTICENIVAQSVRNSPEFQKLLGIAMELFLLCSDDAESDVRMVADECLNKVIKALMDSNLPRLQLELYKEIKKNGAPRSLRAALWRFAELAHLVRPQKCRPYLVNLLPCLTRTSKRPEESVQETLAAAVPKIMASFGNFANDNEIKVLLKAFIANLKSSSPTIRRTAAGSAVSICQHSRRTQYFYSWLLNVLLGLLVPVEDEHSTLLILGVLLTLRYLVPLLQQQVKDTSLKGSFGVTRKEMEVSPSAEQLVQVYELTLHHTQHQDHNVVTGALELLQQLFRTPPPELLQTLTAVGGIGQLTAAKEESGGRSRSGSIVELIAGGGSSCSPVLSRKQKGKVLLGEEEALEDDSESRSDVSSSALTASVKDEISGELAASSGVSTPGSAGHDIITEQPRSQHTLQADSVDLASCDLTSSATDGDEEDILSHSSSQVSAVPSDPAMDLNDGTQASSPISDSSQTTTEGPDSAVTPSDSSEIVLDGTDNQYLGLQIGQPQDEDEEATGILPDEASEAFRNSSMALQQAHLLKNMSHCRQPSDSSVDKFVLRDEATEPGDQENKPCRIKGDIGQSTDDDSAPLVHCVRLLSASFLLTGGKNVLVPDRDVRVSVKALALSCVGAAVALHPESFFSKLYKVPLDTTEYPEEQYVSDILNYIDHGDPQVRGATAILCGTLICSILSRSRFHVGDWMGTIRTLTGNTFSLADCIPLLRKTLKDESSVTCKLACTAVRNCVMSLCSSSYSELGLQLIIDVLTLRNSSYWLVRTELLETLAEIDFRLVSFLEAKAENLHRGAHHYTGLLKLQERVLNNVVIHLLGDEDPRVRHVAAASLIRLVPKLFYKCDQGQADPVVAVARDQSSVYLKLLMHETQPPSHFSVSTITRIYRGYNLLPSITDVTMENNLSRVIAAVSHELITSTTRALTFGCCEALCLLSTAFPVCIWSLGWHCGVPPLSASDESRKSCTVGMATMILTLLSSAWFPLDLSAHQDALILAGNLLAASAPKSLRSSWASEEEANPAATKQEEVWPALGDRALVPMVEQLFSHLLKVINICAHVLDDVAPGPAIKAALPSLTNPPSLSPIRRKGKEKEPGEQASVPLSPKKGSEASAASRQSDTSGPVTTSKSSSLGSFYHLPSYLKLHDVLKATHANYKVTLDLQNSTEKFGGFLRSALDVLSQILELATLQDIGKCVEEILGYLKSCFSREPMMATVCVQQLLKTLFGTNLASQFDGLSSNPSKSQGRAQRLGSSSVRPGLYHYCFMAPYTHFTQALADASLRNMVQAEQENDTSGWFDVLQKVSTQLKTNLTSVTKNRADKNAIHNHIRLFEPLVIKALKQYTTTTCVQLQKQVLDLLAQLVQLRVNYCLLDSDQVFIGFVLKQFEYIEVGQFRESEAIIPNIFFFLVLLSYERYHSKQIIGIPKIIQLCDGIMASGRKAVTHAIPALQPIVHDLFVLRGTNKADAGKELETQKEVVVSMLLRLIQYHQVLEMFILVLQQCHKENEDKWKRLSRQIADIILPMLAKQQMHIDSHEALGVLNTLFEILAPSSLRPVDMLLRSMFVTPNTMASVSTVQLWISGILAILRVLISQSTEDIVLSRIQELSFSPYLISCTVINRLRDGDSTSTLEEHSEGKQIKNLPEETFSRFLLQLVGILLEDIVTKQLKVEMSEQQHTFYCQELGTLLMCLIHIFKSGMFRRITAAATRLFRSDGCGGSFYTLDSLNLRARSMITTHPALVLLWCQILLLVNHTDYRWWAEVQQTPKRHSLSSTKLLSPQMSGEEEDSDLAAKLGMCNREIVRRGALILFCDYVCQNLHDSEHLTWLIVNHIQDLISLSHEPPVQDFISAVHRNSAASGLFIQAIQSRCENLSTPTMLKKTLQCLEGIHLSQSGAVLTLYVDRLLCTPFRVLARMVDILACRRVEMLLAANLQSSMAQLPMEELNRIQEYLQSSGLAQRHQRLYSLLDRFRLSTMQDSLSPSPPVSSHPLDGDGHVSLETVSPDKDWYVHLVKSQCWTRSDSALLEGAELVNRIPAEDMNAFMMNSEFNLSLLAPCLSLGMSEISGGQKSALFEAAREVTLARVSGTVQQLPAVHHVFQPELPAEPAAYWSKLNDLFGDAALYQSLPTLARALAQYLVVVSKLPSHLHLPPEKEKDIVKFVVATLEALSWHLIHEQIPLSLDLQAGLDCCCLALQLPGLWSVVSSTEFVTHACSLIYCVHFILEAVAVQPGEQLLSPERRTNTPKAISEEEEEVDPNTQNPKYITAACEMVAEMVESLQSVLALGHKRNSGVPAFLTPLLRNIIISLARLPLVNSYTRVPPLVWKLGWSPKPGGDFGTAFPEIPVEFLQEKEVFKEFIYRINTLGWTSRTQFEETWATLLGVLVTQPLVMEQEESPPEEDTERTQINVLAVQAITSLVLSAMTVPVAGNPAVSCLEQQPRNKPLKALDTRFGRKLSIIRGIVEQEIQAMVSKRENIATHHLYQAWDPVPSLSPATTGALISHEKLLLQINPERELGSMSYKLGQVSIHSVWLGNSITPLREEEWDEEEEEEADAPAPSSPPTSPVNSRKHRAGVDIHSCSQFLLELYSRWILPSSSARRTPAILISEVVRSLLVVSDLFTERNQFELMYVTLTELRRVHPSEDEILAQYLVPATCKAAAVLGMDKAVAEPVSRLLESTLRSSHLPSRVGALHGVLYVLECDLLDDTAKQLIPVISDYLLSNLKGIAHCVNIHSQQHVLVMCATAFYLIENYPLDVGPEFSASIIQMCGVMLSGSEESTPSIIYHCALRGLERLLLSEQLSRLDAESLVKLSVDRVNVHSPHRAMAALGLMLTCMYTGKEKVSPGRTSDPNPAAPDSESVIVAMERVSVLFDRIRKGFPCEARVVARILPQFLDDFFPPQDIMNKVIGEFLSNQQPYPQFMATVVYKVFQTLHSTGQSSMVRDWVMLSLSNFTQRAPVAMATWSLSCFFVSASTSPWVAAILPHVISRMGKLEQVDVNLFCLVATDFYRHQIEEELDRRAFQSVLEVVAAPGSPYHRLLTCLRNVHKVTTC
Hits are given with their value; - = inactive; . = no result shown. The full list was thinned out, with hits kept by preference. No stated cut-off is given here; in the data, active means inhibition above about 50%; inactive means the rest.

SMILES	Pf apPOL inh	mHTT CaM bind
COc1ccc(NC(=O)C2CC(=O)N(C)C(=Nc3ccc(Cl)c(Cl)c3)S2)cc1 (stereo unspecified)	-	85
COc1ccc(N2CCN(C(=O)C3CCN(c4nccc(C)n4)CC3)CC2)cc1	-	-
C=CCOc1ccccc1/C=c1\sc2nc(-c3ccccc3C)nn2c1=O	-	-
Cc1[nH]c2ccccc2c1-c1csc(-c2cccnc2)n1	-	-
N#Cc1cccc(NC(=O)CSc2nc3c(c(=O)[nH]2)CN(Cc2ccccc2)CC3)c1	-	54
CCc1ccc(Oc2nccnc2N2CCC(C(=O)NCCOC)CC2)cc1	-	-
COc1ccccc1N/C=C(\C#N)c1nc(-c2ccc([N+](=O)[O-])cc2)cs1	-	-
CC(C)C12CN(C(=O)c3ccccc3)CC(C(C)C)(CN(C(=O)c3ccccc3)C1)C2=O	-	-
COc1ccc(S(=O)(=O)Nc2cccc(NS(=O)(=O)c3ccc(OC)cc3)c2)cc1	-	-
Cc1ccccc1N1CCN(C(C)C(=O)NCc2cccnc2)CC1 (stereo unspecified)	-	-
NC(=S)NN=C1CCOc2ccc3ccccc3c21	-	.
COc1ccc(CNc2ccc(F)c(Cl)c2)cc1C	-	-
CCC1CCC(N2CCC(C(N)=O)CC2)CC1 (stereo unspecified)	-	-
CCOCC(=O)N1CCCC(c2ccnc(-c3ccccc3)n2)C1 (stereo unspecified)	-	-
CC(=O)Nc1ccc2c(c1)C1C=CCC1C(c1ccccc1F)N2 (stereo unspecified)	-	73
CCc1ccc(-c2cn(-c3ccc(Cl)cc3)c(=O)[nH]2)cc1	-	-
N#Cc1c(N=Cc2cccnc2)sc2c1CCCC2	-	55
C=CCn1c(=N)n(CCOc2ccccc2)c2ccccc21	-	-
COc1ccc(C2CCCN2C(=O)c2cnn3cccnc23)cc1 (stereo unspecified)	-	-
Cc1cc(-c2nnc(NC(=O)c3ccc4ncsc4c3)o2)nn1C	-	-
O=C1CCN(Cc2ccc(O)cc2)CCN1[C@H](CO)Cc1ccccc1	-	-
N#Cc1c2c(c(NCCCN3CCOCC3)n3c1nc1ccccc13)CCC2	67.1	-
COc1ccccc1C(=O)N1CCN(C2=NN=C(c3ccccc3)CS2)CC1	-	79
Cc1ccc(C(=O)Nc2ccc(C(=O)O)cc2)o1	-	-
Cc1ccnc(NC(=O)C2CCCC2)c1	-	-
SMILES	Pf apPOL inh	mHTT CaM bind
O=C(NCc1ccco1)N1CCc2nc3cc(-c4ccccc4Cl)[nH]n3c(=O)c2C1	-	68.3
COc1ccccc1NC(=O)c1c(NCc2cccnc2)sc2c1CCC2	-	74.0
CC(=O)Nc1ccc(NC(=O)c2ccc(Cl)cc2Cl)cc1	-	-
Cc1ccc(OCC(=O)Nc2cc([N+](=O)[O-])ccc2C)c(C)c1	-	-
Cc1nc2c(C(=O)NCCc3ccc(Cl)cc3)c[nH]n2c(=O)c1Cc1ccccc1F	-	74
CCC(=O)NC(c1ccccc1)c1ccc2cccnc2c1O (stereo unspecified)	-	100
O=[N+]([O-])c1cc(C=Nc2c(-c3ccco3)nc3ccccn23)ccc1Br	-	-
CCC(=O)N1CCc2cn(CC(C)C)c3cccc(c23)C1	-	54
COCCNC(=O)N1CCC(c2nnc(C(F)(F)F)o2)CC1	-	-
CC(C)(C)N=C1Nc2ccccc2CNC12CCN(C(=O)Nc1ccccc1)C2 (stereo unspecified)	-	-
Cc1cccc(CNC(=O)c2nn(C)c3c2CN(C(=O)c2cccc(F)c2)CC3)c1	-	70.6
O=C1[C@H]2CCC=C[C@H]2[C@H](c2cccc(Br)c2)N1Cc1ccccc1	-	66
CC(C)CC(=O)Nc1cccc(NC(=O)c2cccs2)c1	-	-
CC(Oc1ccc(Cl)cc1Cl)C(=O)Nc1cccc2cccnc12 (stereo unspecified)	-	-
CN(C)c1ncncc1N1CCC(C(=O)N(Cc2ccccc2)Cc2ccco2)CC1	-	-
COc1ccccc1N1CCN(C(=O)c2nn(-c3ccc(F)cc3)cc2OC)CC1	-	68.0
COc1ccccc1N=Cc1c(C)[nH]n(-c2ccccc2)c1=O	-	-
Cn1c(CNC(=O)C2CCC2)nc2c1CN(S(=O)(=O)c1cccnc1)CC2	-	-
O=C(CSc1cccs1)NC1=NN(c2ccccc2)C(=O)C1	-	81.9
Cc1ccc2nc(NC(=O)C3CC(=O)N(CCc4c[nH]c5ccc(C)cc45)C3)sc2c1 (stereo unspecified)	-	88
Cc1ccccc1CN1CCC(N2CCCCCC2)CC1	-	-
CCOc1ccc(C2C(C#N)=C(C(C#N)C#N)NC(O)(C3CC3)C2[n+]2ccc(C)cc2)cc1 (stereo unspecified)	-	-
C=CCn1c(SCC(=O)O)nnc1-c1cccs1	-	50.2
Cc1ccc(NC(=O)CSc2nc3ccccc3c(=O)n2Cc2ccc3c(c2)OCO3)cc1	-	-
Cc1ccc(I)cc1S(=O)(=O)n1nnc2ccccc21	-	-
SMILES	Pf apPOL inh	mHTT CaM bind
O=C(OCC12CC3CC(CC(C3)C1)C2)c1ccccc1	-	-
CCC(CO)NCC(O)Cn1c(C)c(C)c2ccccc21 (stereo unspecified)	-	-
CCOc1ccccc1NC(=O)N1CCN(CCNC(=O)c2ccc3c(c2)OCO3)CC1	-	-
Cc1ccc(C=C2Oc3c(ccc4c3CN(Cc3ccccn3)CO4)C2=O)o1	-	100
Cc1ccsc1C=C1C(=O)c2ccccc2C1=O	-	50
CCCn1c2ccccc2c2nnc(SCC(=O)Nc3ccccc3OC)nc21	-	-
COc1ccc(Cl)cc1S(=O)(=O)Nc1ccc(NC(C)=O)cc1	-	-
Cc1[nH]nc(-c2ccc(O)c(C)c2O)c1Oc1ccc(F)cc1	-	55.3
COc1ccccc1C1SCCN1C(=O)Nc1ccc(Cl)c(Cl)c1 (stereo unspecified)	-	97
O=C(c1n[nH]c2c1CCCC2)N1CCc2c(nc3cc(-c4ccccc4Cl)[nH]n3c2=O)C1	-	59.4
Cc1ccc(N=Cc2cc3ccccc3[nH]c2=O)cc1	-	57.0
COc1ccc2nc(C)cc(N)c2c1	-	-
c1cnc(-c2n[nH]c(C3CCN(CC4CCCCC4)CC3)n2)cn1	-	-
O=S(=O)(N=C1SCCS1)c1ccccc1	-	-
CC1=NN(c2ccccc2)C(=O)/C1=C/c1ccc(O)c(Cl)c1	-	-
Cc1cccc(N=Cc2cc3c(cc2[N+](=O)[O-])OCO3)c1	-	86

Screens as filed in PubChem BioAssay.
